Assay: cellular ROS inducers, fluorescent dye readout – U2OS cells, fluorescence, dry powder, set 2, dose response (AID 624442)
Conditions: U2OS ROS induction, H2DCF-DA fluorescence, stronger effect = higher value; at 38 µM unless noted;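 active = activation curve reaches 40% at a concentration no higher than the top valid dose tested; inactive = signal falling instead of rising, plus the rest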

Max activation, inactive:
Nc1nc(SCc2ccccc2)ns1 14.6% [at 5 µM]
O=C(Nc1nc(SCc2ccccc2)ns1)C1CCC1 30.8%
O=C(Nc1ccccc1)Nc1nc(SCc2ccccc2)ns1 11.1%
Nc1nc(SCc2ccc(Cl)cc2Cl)ns1 32.3% [at 0.3 µM]
Cc1ccccc1CSc1n[nH]c(N)n1 25.1% [at 1.2 µM]
Cc1ccccc1CSc1nsc(N)n1 27.9% [at 19.5 µM]
O=C(Nc1nc(SCc2ccccc2)ns1)C1CC=CCC1 (configuration not stated) 65.2%
Nc1nc(SCc2ccccc2Cl)ns1 17.6% [at 5 µM]
Cc1ccccc1CSc1nnc(N)s1 16.2% [at 19.5 µM]
Nc1nc(SCc2ccc(F)cc2)ns1 15.9% [at 1.2 µM]
Nc1nc(S(=O)(=O)Cc2ccccc2)ns1 18.5% [at 0.6 µM]
Cc1cccc(CSc2nsc(N)n2)c1 24.3% [at 19.5 µM]

Source: PubChem BioAssay AID624442 (Broad Institute, 2012)
